Results filed as inconclusive are left out. Entries that show only a call come without a potency. Calls of active or inactive are those of the source. Calls follow the shape of the dose curve; as a rule, active = well fitted cell-killing curve with a large enough effect; inconclusive = small, poorly fitted or top-dose-only effect; inactive = flat fitted curve, though single readings scatter.
Test: Cell Viability - LYMP2-013 (AID 970);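 also: cells exposed to compound for 24 h at 37 °C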
Conditions: LYMP2-013 lymphoblastoid cells viability; series mostly up to 92.2 µM
In short: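 In complete culture medium, human lymphoblastoid cells were dosed for 24 hr at 37 C, with tetraoctylammonium bromide (6.4pM to 92 uM) as positive control. Viability reflects luciferase-based ATP signal; AC50 derived from concentration-response curves.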
For Oc1ccc2cc(SSc3ccc4cc(O)ccc4c3)ccc2c1, the Potency was 50.1 µM (active). For Nc1ccc2cc3ccccc3cc2c1, the Potency was “inactive”. For CN(C)c1ccc(C2(c3ccc(N(C)C)cc3)OC(=O)c3cc(N(C)C)ccc32)cc1, the Potency was “inactive”. For Cc1cc(Nc2ccc(O)cc2)ccc1N, the Potency was 50.1 µM (active). For Cc1cc(O)c(C(C)(C)C)cc1Sc1cc(C(C)(C)C)c(O)cc1C, the Potency was 31.6 µM (active). For C=C(C)c1ccccc1, the Potency was “inactive”. In the case of C=CC(=O)OCCOCCOC(=O)C=C, the Potency was 25.1 µM (active). With O=C1OC(O)C(C(Cl)Cl)=C1Cl (stereo not given) the Potency was 25.1 µM (active). In the case of CNc1ccc(O)cc1, the Potency was 6.31 µM (active). With CC(=O)Nc1ccc(C(=O)CCl)cc1 the Potency was 6.31 µM (active). With CCC(C)Nc1ccc(NC(C)CC)cc1 (stereo not given) the Potency was 6.31 µM (active). For O=C=Nc1ccc(Cc2ccc(N=C=O)cc2)cc1, the Potency was “inactive”. In the case of c1ccc2c(c1)ccc1cc3c(ccc4ccccc43)cc12, the Potency was “inactive”. For c1ccc2c(c1)-c1cccc3c1c-2cc1ccccc13, the Potency was “inactive”. For O=[N+]([O-])c1cc([N+](=O)[O-])c2ccc(S(=O)(=O)O)cc2c1O, the Potency was “inactive”. For O=Cc1ccc(Cl)c(Cl)c1, the Potency was “inactive”.

Test: Cell Viability - LYMP2-015 (AID 971);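 also: cells exposed to compound for 24 h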
Conditions: LYMP2-015 lymphoblastoid cell viability; series mostly up to 92.2 µM
In short: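 AC50 values reflect Hill-model fits of ATP-based luminescence (CellTiter-Glo) from a human lymphoblastoid line, 2500 cells/well, treated 24 hr at 37 C.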
With Nc1ccc2cc3ccccc3cc2c1 the Potency was “inactive”. With CN(C)c1ccc(C2(c3ccc(N(C)C)cc3)OC(=O)c3cc(N(C)C)ccc32)cc1 the Potency was “inactive”. For Cc1cc(Nc2ccc(O)cc2)ccc1N, the Potency was 39.8 µM (active). With Cc1cc(O)c(C(C)(C)C)cc1Sc1cc(C(C)(C)C)c(O)cc1C the Potency was 39.8 µM (active). With C=C(C)c1ccccc1 the Potency was “inactive”. For C=CC(=O)OCCOCCOC(=O)C=C, the Potency was 15.8 µM (active). With C/C=C1\C(=O)C[C@H]2[C@@H]3CCC4=CC(=O)CC[C@]4(C)[C@H]3CC[C@]12C the Potency was “inactive”. In the case of O=C1OC(O)C(C(Cl)Cl)=C1Cl (stereo not given), the Potency was 25.1 µM (active). With CNc1ccc(O)cc1 the Potency was 5.01 µM (active). In the case of CC(=O)Nc1ccc(C(=O)CCl)cc1, the Potency was 5.01 µM (active). In the case of CCC(C)Nc1ccc(NC(C)CC)cc1 (stereo not given), the Potency was 3.98 µM (active). With O=C=Nc1ccc(Cc2ccc(N=C=O)cc2)cc1 the Potency was “inactive”. For c1ccc2c(c1)ccc1cc3c(ccc4ccccc43)cc12, the Potency was “inactive”. With c1ccc2c(c1)-c1cccc3c1c-2cc1ccccc13 the Potency was “inactive”. For O=[N+]([O-])c1cc([N+](=O)[O-])c2ccc(S(=O)(=O)O)cc2c1O, the Potency was “inactive”. For O=Cc1ccc(Cl)c(Cl)c1, the Potency was “inactive”.

Test: Cell Viability - LYMP2-017 (AID 972);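 also: cells exposed to compound for 24 hours at 37 °C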
Conditions: LYMP2-017 lymphoblastoid cell viability; series mostly up to 92.2 µM
In short: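 In this qHTS format, lymphoblastoid cells in complete medium receive test compound for a day at 37 C before ATP content is quantified by luciferase luminescence. Reported AC50 figures come from standard Hill-equation curve fitting.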
In the case of Oc1ccc2cc(SSc3ccc4cc(O)ccc4c3)ccc2c1, the Potency was 50.1 µM (active). With Nc1ccc2cc3ccccc3cc2c1 the Potency was “inactive”. In the case of CN(C)c1ccc(C2(c3ccc(N(C)C)cc3)OC(=O)c3cc(N(C)C)ccc32)cc1, the Potency was “inactive”. With Cc1cc(Nc2ccc(O)cc2)ccc1N the Potency was 39.8 µM (active). With Cc1cc(O)c(C(C)(C)C)cc1Sc1cc(C(C)(C)C)c(O)cc1C the Potency was 50.1 µM (active). With C=C(C)c1ccccc1 the Potency was “inactive”. With O=C1OC2(c3cc(Br)c(O)c(Br)c3Oc3c2cc(Br)c(O)c3Br)c2c(Cl)c(Cl)c(Cl)c(Cl)c21 the Potency was “inactive”. For C=CC(=O)OCCOCCOC(=O)C=C, the Potency was 20 µM (active). With O=C1OC(O)C(C(Cl)Cl)=C1Cl (stereo not given) the Potency was 25.1 µM (active). With CNc1ccc(O)cc1 the Potency was 3.98 µM (active). With CC(=O)Nc1ccc(C(=O)CCl)cc1 the Potency was 5.01 µM (active). For CCC(C)Nc1ccc(NC(C)CC)cc1 (stereo not given), the Potency was 3.98 µM (active). In the case of O=C=Nc1ccc(Cc2ccc(N=C=O)cc2)cc1, the Potency was “inactive”. For c1ccc2c(c1)ccc1cc3c(ccc4ccccc43)cc12, the Potency was “inactive”. For c1ccc2c(c1)-c1cccc3c1c-2cc1ccccc13, the Potency was “inactive”. For O=[N+]([O-])c1cc([N+](=O)[O-])c2ccc(S(=O)(=O)O)cc2c1O, the Potency was “inactive”. In the case of O=Cc1ccc(Cl)c(Cl)c1, the Potency was “inactive”.

Test: Cell Viability - LYMP2-019 (AID 973);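 also: cells exposed to compound for 24 h at 37 °C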
Conditions: LYMP2-019 lymphoblastoid cell line viability; series mostly up to 92.2 µM
In short: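 AC50 values come from Hill-equation modelling of qHTS concentration-response curves, where viability is measured as luciferase-based ATP luminescence in the lymphoblastoid line after 24 hr compound exposure in complete culture medium.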
In the case of Nc1ccc2cc3ccccc3cc2c1, the Potency was “inactive”. For CN(C)c1ccc(C2(c3ccc(N(C)C)cc3)OC(=O)c3cc(N(C)C)ccc32)cc1, the Potency was “inactive”. In the case of Cc1cc(Nc2ccc(O)cc2)ccc1N, the Potency was 39.8 µM (active). With CO[C@H]1/C=C/O[C@@]2(C)Oc3c(C)c(O)c4c(O)c(c5c(c4c3C2=O)NC2(CCN(CC(C)C)CC2)N=5)=NC(=O)/C(C)=C\C=C\[C@H](C)[C@H](O)[C@@H](C)[C@@H](O)[C@@H](C)[C@H](OC(C)=O)[C@@H]1C the Potency was “inactive”. With Cc1cc(O)c(C(C)(C)C)cc1Sc1cc(C(C)(C)C)c(O)cc1C the Potency was 39.8 µM (active). In the case of C=C(C)c1ccccc1, the Potency was “inactive”. In the case of C=CC(=O)OCCOCCOC(=O)C=C, the Potency was 25.1 µM (active). In the case of O=C1OC(O)C(C(Cl)Cl)=C1Cl (stereo not given), the Potency was 25.1 µM (active). In the case of CNc1ccc(O)cc1, the Potency was 3.98 µM (active). In the case of CC(=O)Nc1ccc(C(=O)CCl)cc1, the Potency was 5.01 µM (active). For CCC(C)Nc1ccc(NC(C)CC)cc1 (stereo not given), the Potency was 5.01 µM (active). With O=C=Nc1ccc(Cc2ccc(N=C=O)cc2)cc1 the Potency was “inactive”. In the case of c1ccc2c(c1)ccc1cc3c(ccc4ccccc43)cc12, the Potency was “inactive”. For c1ccc2c(c1)-c1cccc3c1c-2cc1ccccc13, the Potency was “inactive”. For O=[N+]([O-])c1cc([N+](=O)[O-])c2ccc(S(=O)(=O)O)cc2c1O, the Potency was “inactive”. With O=Cc1ccc(Cl)c(Cl)c1 the Potency was “inactive”.

Reference: PubChem BioAssay (NCATS)
Also: nearly all actives have a fitted effect of over 55% in size.
Potency is read from the fitted curve at half-maximal effect.
